This passage reports outcome and AC50 results from PubChem BioAssay (EPA / NIEHS).

Records with an inconclusive call do not appear. Active and inactive are the calls of the source. The calls were made as follows: active = hit-call score of the fitted dose curve at least 0.9, where 1 is the maximum; inconclusive = response in the unintended direction; inactive = score below 0.9.

For experiment [1], the target named is Tyrosine-protein phosphatase non-receptor type 13 (Homo sapiens) (UniProt Q12923). Nature of the experiment: NVS_ENZ_hPTPN13: NovaScreen (NVS) Enzymatic Assay for human Protein Tyrosine Phosphatase Non-receptor Type 13 (PTPN13) (AID 2283205). In short, it runs like this:
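Screened first at a single 25 uM in duplicate; compounds passing the threshold (e.g. 30% inhibition) were rerun in concentration series, top 50 uM. Recombinant enzyme, fluorescent substrate, mobility-shift separation, 0.5 h read. Data fitted as inhibition relative to DMSO.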

Experiment [2] addresses human Protein Tyrosine Phosphatase Non-receptor Type 9 (PTPN9), PTPN9 (gene 5780) (UniProt P43378). In words: NVS_ENZ_hPTPN9: NovaScreen (NVS) Enzymatic Assay for human Protein Tyrosine Phosphatase Non-receptor Type 9 (PTPN9) (AID 2283209). A digest of the protocol:
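Sf9-expressed enzyme in a cell-free assay, fluorescence read 1.33 h after dosing with mobility-shift separation of substrate and product. Tested at 25 uM in duplicate, then up to 50 uM; signal loss versus DMSO.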

Experiment [3] concerns the target human Protein Tyrosine Phosphatase Receptor Type C (PTPRC), PTPRC (gene 5788) (UniProt P08575). Nature of the experiment: NVS_ENZ_hPTPRC: NovaScreen (NVS) Enzymatic Assay for human Protein Tyrosine Phosphatase Receptor Type C (PTPRC) (AID 2283212). A digest of the protocol:
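Absorbance-based phosphatase activity of human PTPRC protein extracted from yeast was measured 1 h post-dosing. Compounds first tested at 25 uM in duplicate, then those passing threshold in singleton concentration series to 50 uM.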

Experiment [4] deals with human Phosphodiesterase 5 (PDE5), PDE5A (gene 8654) (UniProt O76074). In words: NVS_ENZ_hPDE5: NovaScreen (NVS) Enzymatic Assay for human Phosphodiesterase 5 (PDE5) (AID 2283194). In short, it runs like this: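 Screening began in duplicate at 25 uM, with actives taken into concentration-response. Enzyme activity of recombinant PDE5 toward its substrate was measured at 1 h by fluorescence mobility-shift detection, relative to DMSO controls.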

Experiment [5] has as its target human Phosphatase and Tensin Homolog (PTEN), PTEN (gene 5728) (UniProt P60484). Nature of the experiment: NVS_ENZ_hPTEN: NovaScreen (NVS) Enzymatic Assay for human Phosphatase and Tensin Homolog (PTEN) (AID 2283203). In short, it runs like this:
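Loss of fluorescent product signal after mobility-shift separation reports PTEN activity, recombinant human enzyme, 1 h after compound addition. Single 25 uM duplicate screen, then concentration-response on actives; DMSO baseline.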

The target in experiment [6] is human Phosphodiesterase 10 (PDE10), PDE10A (gene 10846) (UniProt Q9Y233). Nature of the experiment: NVS_ENZ_hPDE10: NovaScreen (NVS) Enzymatic Assay for human Phosphodiesterase 10 (PDE10) (AID 2283195). A digest of the protocol: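 Readout is fluorescence intensity following electrophoretic mobility-shift separation, 1 h after dosing of isolated PDE10A protein. Hits meeting a preset threshold at 25 uM went to concentration series (max 50 uM), analysed relative to DMSO.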
human Phosphodiesterase 10 (PDE10), PDE10A (gene 10846), sequence (Q9Y233 whole entry, looked up): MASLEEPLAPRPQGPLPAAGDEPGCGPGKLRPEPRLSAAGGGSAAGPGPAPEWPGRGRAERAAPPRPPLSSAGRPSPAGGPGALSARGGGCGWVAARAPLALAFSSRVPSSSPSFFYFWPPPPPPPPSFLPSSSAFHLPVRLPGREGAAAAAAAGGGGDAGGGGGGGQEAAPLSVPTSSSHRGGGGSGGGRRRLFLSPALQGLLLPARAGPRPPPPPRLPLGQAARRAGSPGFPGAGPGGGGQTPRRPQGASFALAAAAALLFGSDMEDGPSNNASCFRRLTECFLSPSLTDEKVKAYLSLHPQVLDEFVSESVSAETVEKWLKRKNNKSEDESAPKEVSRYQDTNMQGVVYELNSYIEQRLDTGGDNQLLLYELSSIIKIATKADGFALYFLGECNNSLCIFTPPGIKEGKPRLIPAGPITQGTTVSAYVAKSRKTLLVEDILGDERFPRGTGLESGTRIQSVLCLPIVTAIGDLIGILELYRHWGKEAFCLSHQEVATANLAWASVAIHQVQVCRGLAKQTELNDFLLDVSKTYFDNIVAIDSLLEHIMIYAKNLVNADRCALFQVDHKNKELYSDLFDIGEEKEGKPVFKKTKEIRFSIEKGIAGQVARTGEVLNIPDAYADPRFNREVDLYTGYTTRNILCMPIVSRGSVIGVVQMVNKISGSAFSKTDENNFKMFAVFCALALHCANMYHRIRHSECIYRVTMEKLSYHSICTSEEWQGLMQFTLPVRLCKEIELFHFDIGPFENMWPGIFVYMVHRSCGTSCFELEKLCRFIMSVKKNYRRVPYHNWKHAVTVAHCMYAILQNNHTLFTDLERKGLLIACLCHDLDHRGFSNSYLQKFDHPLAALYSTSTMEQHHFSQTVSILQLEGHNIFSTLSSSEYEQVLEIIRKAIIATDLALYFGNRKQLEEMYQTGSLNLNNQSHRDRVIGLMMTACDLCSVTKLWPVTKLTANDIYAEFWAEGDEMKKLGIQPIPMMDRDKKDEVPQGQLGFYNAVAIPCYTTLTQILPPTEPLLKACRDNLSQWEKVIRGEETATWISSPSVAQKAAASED

In experiment [7] the target is human Sirtuin 1 (SIRT1), SIRT1 (gene 23411) (UniProt Q96EB6). In words: NVS_ENZ_hSIRT1: NovaScreen (NVS) Enzymatic Assay for human Sirtuin 1 (SIRT1) (AID 2283219). A digest of the protocol: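 Cell-free recombinant SIRT1 with a fluorescent substrate; substrate and product separated by electrophoretic mobility shift and read by fluorescence intensity, 1 h after dosing. Primary screen at 25 uM in duplicate; hits re-run in concentration-response up to 50 uM, relative to DMSO.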
human Sirtuin 1 (SIRT1), SIRT1 (gene 23411), sequence (Q96EB6 whole entry, looked up): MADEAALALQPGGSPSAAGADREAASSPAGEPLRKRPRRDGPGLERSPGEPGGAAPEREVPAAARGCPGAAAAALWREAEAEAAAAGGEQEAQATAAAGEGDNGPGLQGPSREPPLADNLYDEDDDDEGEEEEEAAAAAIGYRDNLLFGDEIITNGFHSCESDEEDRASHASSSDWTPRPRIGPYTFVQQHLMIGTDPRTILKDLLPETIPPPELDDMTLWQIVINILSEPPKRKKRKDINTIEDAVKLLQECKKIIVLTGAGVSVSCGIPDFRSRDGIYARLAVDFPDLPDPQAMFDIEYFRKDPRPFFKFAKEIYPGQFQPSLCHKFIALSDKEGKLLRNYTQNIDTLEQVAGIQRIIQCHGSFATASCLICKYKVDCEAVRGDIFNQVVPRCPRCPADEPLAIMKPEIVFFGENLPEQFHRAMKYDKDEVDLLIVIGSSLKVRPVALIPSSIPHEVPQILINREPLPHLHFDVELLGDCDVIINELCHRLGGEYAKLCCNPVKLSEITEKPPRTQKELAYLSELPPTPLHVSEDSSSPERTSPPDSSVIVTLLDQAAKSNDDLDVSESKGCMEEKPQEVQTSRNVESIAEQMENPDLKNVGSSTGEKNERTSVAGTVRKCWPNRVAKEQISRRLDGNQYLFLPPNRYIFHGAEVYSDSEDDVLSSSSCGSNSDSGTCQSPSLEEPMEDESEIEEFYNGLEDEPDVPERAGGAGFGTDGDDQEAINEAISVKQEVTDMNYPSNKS

For experiment [8], the target named is human Protein Tyrosine Phosphatase Non-receptor Type 6 (PTPN6), PTPN6 (gene 5777) (UniProt P29350). In words: NVS_ENZ_hPTPN6: NovaScreen (NVS) Enzymatic Assay for human Protein Tyrosine Phosphatase Non-receptor Type 6 (PTPN6) (AID 2283210). In short, it runs like this:
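Recombinant human PTPN6 from SF9 cells, enzyme activity followed by fluorescence after mobility-shift separation of substrate and product at 1.33 h. Chemicals first tested at a single 25 uM in duplicate, then confirmed across concentration series; loss of signal relative to DMSO.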

Experiment [9] addresses human Phosphoinositide 3-kinase alpha (PI3Ka), PIK3CA (gene 5290) (UniProt P42336). Nature of the experiment: NVS_ENZ_hPI3Ka: NovaScreen (NVS) Enzymatic Assay for human Phosphoinositide 3-kinase alpha (PI3Ka) (AID 2283196). A digest of the protocol: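 Duplicate single-point screen (25 uM), then singleton dose-response (max 50 uM) for compounds meeting the threshold. Cell-free kinase reaction, 1 h; fluorescent mobility-shift readout.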

Experiment [10] addresses human Rho Associated Coiled-coil Containing Protein Kinase 1 (ROCK1), ROCK1 (gene 6093) (UniProt Q13464). In words: NVS_ENZ_hROCK1: NovaScreen (NVS) Enzymatic Assay for human Rho Associated Coiled-coil Containing Protein Kinase 1 (ROCK1) (AID 2283214). A digest of the protocol:
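Compounds first run in duplicate at 25 uM against recombinant human ROCK1, then followed in concentration series. Kinase activity was read 1 h post-dosing by fluorescence with mobility-shift separation, as signal loss relative to DMSO.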

The target in experiment [11] is Serine/threonine-protein phosphatase PP1-alpha catalytic subunit (Homo sapiens) (UniProt P62136). Nature of the experiment: NVS_ENZ_hPPP1CA: NovaScreen (NVS) Enzymatic Assay for human Protein Phosphatase 1 Aatalytic subunit Alpha (PPP1CA) (AID 2283200). A digest of the protocol: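 Chemicals were first screened in duplicate at 25 uM, and those passing threshold (e.g. 30% inhibition) were run as concentration series to 50 uM. Cell-free recombinant protein, 1.33 h read, fluorescent substrate/product mobility-shift detection, normalised to DMSO.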

Experiment [12] addresses human Protein Phosphatase, Mg2+/Mn2+ Dependent 1A (PPM1A), PPM1A (gene 5494) (UniProt P35813). In words: NVS_ENZ_hPPM1A: NovaScreen (NVS) Enzymatic Assay for human Protein Phosphatase, Mg2+/Mn2+ Dependent 1A (PPM1A) (AID 2283198). In short, it runs like this:
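Primary screen in duplicate at 25 uM, with actives then titrated to a maximum of 50 uM. Recombinant PPM1A dephosphorylation of fluorescent substrate measured at 1 h, with substrate and product separated by mobility shift; inhibition fitted against DMSO.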

Experiment [13] deals with Tyrosine-protein phosphatase non-receptor type 12 (Homo sapiens) (UniProt Q05209). In words: NVS_ENZ_hPTPN12: NovaScreen (NVS) Enzymatic Assay for human Protein Tyrosine Phosphatase Non-receptor Type 12 (PTPN12) (AID 2283204). In short, it runs like this:
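Single-concentration duplicates (25 uM) preceded singleton concentration-response up to 50 uM for chemicals passing threshold. Cell-free recombinant PTPN12 activity was read 1.33 h after dosing via fluorescence after mobility-shift separation; loss of signal versus DMSO.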

For experiment [14], the target named is Tyrosine-protein phosphatase non-receptor type 11 (Homo sapiens) (UniProt Q06124). In words: NVS_ENZ_hPTPN11: NovaScreen (NVS) Enzymatic Assay for human Protein Tyrosine Phosphatase Non-receptor Type 11 (PTPN11) (AID 2283202). In short, it runs like this: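 Compounds first tested in duplicate at 25 uM; those reaching ~30% inhibition rerun in singleton concentration-response, top 50 uM. Phosphatase activity measured after 0.5 h by fluorescence with mobility-shift separation, relative to DMSO.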

The target of experiment [15] is cAMP-dependent protein kinase catalytic subunit alpha (Homo sapiens) (UniProt P17612). Nature of the experiment: NVS_ENZ_hPKA: NovaScreen (NVS) Enzymatic Assay for human Protein Kinase A (PKA) (AID 2283192). A digest of the protocol:
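Cell-free kinase activity read by fluorescence after mobility-shift separation of substrate and product, 1 h post-dosing. Single-concentration duplicate screen (25 uM) preceded singleton concentration series (top 50 uM); loss of signal versus DMSO.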

Experiment [16] concerns the target PPP2CA (gene 5515) (UniProt P67775). Nature of the experiment: NVS_ENZ_hPPP2CA: NovaScreen (NVS) Enzymatic Assay for human Protein Phosphatase 2 Aatalytic subunit Alpha (PPP2CA) (AID 2283199). In short, it runs like this: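 Cell-free phosphatase activity: fluorescent substrate turnover by recombinant human enzyme, resolved by mobility shift at 1.33 h. Compounds passing the 25 uM duplicate primary screen were rerun in singleton series with a 50 uM top concentration.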

Tyrosine-protein phosphatase non-receptor type 12 (Homo sapiens), sequence (Q05209 whole entry, looked up): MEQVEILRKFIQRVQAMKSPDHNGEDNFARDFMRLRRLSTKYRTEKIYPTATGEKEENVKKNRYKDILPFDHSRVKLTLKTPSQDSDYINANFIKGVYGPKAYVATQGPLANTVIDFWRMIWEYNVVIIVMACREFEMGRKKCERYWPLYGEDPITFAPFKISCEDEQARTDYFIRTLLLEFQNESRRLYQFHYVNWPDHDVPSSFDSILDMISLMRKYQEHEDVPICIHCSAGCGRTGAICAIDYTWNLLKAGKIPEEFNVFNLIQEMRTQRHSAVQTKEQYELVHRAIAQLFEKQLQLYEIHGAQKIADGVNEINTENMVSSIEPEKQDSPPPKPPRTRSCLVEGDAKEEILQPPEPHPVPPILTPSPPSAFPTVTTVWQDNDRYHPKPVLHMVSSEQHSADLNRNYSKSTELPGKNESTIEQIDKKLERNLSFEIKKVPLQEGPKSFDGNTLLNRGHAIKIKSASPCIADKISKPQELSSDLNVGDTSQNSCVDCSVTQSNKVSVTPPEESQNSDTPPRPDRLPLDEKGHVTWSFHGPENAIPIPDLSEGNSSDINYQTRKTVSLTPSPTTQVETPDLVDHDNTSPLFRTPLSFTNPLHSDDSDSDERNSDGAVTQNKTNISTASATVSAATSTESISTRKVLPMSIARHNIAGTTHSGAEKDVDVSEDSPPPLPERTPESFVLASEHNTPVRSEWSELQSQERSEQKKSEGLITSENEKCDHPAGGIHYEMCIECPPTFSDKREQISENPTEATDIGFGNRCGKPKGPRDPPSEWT
human Phosphatase and Tensin Homolog (PTEN), PTEN (gene 5728), sequence (P60484 whole entry, looked up): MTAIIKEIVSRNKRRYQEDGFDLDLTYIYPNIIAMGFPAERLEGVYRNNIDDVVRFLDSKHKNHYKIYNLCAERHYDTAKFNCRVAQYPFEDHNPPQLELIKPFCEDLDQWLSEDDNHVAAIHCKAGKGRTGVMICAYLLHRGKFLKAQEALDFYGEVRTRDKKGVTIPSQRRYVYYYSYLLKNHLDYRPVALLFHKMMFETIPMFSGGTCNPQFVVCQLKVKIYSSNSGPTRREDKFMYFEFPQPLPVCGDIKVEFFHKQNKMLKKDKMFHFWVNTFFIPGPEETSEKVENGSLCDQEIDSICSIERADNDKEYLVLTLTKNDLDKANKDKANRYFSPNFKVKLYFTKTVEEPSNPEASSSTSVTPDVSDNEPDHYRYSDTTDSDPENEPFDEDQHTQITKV
human Protein Tyrosine Phosphatase Non-receptor Type 6 (PTPN6), PTPN6 (gene 5777), sequence (P29350 whole entry, looked up): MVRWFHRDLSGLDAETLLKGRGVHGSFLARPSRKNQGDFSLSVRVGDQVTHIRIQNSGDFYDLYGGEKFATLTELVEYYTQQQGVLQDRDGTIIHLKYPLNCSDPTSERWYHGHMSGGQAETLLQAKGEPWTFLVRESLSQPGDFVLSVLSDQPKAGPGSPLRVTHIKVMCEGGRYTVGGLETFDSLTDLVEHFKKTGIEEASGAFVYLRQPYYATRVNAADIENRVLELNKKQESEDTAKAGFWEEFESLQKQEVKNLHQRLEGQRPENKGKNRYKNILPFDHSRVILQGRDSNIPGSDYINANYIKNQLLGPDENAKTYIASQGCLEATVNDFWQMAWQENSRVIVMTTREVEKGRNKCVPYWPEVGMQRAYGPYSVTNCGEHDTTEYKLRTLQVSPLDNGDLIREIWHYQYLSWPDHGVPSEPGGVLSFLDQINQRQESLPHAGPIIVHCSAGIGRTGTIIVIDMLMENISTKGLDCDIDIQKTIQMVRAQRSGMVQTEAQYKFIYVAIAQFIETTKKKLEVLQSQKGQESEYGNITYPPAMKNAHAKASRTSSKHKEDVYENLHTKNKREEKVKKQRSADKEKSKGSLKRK
human Protein Tyrosine Phosphatase Receptor Type C (PTPRC), PTPRC (gene 5788), sequence (P08575 whole entry, looked up): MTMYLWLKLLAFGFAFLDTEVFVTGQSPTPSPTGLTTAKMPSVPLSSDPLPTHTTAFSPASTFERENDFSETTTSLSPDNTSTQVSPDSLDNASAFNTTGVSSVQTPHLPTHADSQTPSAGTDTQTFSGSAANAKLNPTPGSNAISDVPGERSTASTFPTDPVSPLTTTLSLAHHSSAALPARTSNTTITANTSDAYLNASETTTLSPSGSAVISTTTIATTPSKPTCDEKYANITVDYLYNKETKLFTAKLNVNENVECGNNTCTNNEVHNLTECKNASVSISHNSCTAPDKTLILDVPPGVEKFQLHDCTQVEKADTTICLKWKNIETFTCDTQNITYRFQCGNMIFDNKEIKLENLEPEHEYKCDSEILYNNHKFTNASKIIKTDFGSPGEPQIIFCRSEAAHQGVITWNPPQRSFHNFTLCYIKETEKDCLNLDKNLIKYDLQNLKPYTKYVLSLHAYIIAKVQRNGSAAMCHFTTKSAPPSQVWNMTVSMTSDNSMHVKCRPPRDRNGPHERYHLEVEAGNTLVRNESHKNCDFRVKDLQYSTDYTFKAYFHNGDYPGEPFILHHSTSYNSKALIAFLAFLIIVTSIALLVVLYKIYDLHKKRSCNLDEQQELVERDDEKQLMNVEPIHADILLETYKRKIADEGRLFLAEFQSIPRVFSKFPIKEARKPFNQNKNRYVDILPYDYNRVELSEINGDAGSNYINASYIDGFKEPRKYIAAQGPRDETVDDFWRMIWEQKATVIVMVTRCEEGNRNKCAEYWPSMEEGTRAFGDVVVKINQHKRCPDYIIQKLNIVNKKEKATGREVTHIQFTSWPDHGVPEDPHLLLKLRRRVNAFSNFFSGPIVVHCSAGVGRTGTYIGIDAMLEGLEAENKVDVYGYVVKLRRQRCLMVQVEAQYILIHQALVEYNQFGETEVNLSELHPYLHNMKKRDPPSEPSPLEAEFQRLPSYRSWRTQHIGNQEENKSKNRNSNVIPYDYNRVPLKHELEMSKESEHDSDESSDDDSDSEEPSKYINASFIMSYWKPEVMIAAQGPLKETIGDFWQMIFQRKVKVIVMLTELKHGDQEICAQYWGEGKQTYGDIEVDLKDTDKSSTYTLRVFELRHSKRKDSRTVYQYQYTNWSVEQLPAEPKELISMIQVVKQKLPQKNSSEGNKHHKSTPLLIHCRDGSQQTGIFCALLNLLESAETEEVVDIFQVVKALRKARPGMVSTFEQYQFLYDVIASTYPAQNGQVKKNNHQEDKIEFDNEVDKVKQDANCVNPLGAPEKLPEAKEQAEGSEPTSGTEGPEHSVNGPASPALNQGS

In the case of `c1ccc(OP(Oc2ccccc2)Oc2ccccc2)cc1`, the outcome in [1] was inactive.

For `OCC1CO1` (stereo unspecified), the outcome in experiment [2] was inactive.

In the case of `Cc1ccc(N)cc1N`, in experiment [3], the AC50 was 32.2 µM (active).

In the case of `Nc1cc2c3c(c1)C(c1ccccc1)=N[C@@H](NC(=O)c1cccnc1)C(=O)N3CC2`, the AC50 in [4] was 17.9 µM (active).

For the molecule `Nc1ccc([N+](=O)[O-])cc1Cl`, in experiment [5], the AC50 was 2.67 µM (active).

With `Cc1cc(C)c(C(=O)P(=O)(c2ccccc2)c2ccccc2)c(C)c1`, the AC50 in [6] is 0.687 µM (active).

In the case of `CC(Cl)(Cl)C(=O)O`, the molecule was called inactive in [7].

`ClC(Cl)c1ccccc1`: the molecule was called inactive in experiment [8].

As for `Cc1ccc2c(c1N)C(=O)c1ccccc1C2=O`, the concentration at half-maximal activity (AC50) in [6] was 5.53 µM (active). For the same molecule, the result in [9] was inactive.

Take `O=C(O)C1C(C(=O)O)C2(Cl)C(Cl)=C(Cl)C1(Cl)C2(Cl)Cl` (stereo unspecified): the result in [8] was inactive.

For the molecule `Cc1ccc(O)cc1C`, the outcome in experiment [3] was inactive.

In the case of `Nc1ccc2ccccc2c1`, in experiment [3], the AC50 was 12.3 µM (active).

For `O=P(Oc1ccccc1)(Oc1ccccc1)Oc1ccccc1`, in experiment [10], the molecule was called inactive.

On to `CC(C)(C)c1ccc(O)cc1`, for which, in experiment [11], the outcome was inactive.

In the case of `O=C(O)C(Cl)Cl`, the molecule was classed as inactive in [12] and in experiment [13].

Take `CCCCN(CCCC)N=O`: the outcome in experiment [9] was inactive.

`CC(Cl)CN(C)C` (stereo unspecified): the result in [6] and in [5] was inactive.

For `CCOC(=O)c1ccccc1C(=O)OCC`, in [11], the molecule was classed as inactive.

For `CN(C)C(=O)Cl`, in experiment [2], the AC50 is 41.7 µM (active). Moreover, the outcome in experiment [8] was inactive.

Consider `O=c1ssc(Cl)c1Cl`, for which the molecule was called inactive in experiment [14], in experiment [5] and in experiment [13].

In the case of `O=P1(N(CCCl)CCCl)NCCCO1` (stereo unspecified), the call in experiment [13], in experiment [3] and in experiment [7] was inactive.

On to `CCOS(=O)(=O)OCC`, for which the result in experiment [8] was inactive.

Consider `CCOc1ccc(C(C)(C)COCc2cccc(Oc3ccccc3)c2)cc1`, for which the call in experiment [15], in experiment [12], in experiment [10] and in experiment [7] was inactive.

For `Clc1ccc(Oc2ccccc2)cc1`, the molecule was called inactive in experiment [5].

As to `ClC(Cl)(Cl)c1ccccc1`, the result in [16] was inactive.

What is called AC50 is the concentration at which the activity in the assay is half-maximal.
